# How the values were obtained:
# Assay in all cases: DAPPL (digital affinity profiling via proximity ligation, sequencing); 10 mM Tris-HCl pH 7.5, 50 mM NaCl, 1 mM DTT, 4% glycerol, room temperature, 30 min; GST-TFs on glutathione beads, 16-mer random dsDNA library, 0.1% formaldehyde crosslink after washing; high values mean tight binding
# FLI1 = biological target: T1, FLI1 (Homo sapiens, UniProt Q01543 1-452); settings: protein: recombinant; tags: N-terminal GST; dsDNA, one strand shown
# T1 sequence: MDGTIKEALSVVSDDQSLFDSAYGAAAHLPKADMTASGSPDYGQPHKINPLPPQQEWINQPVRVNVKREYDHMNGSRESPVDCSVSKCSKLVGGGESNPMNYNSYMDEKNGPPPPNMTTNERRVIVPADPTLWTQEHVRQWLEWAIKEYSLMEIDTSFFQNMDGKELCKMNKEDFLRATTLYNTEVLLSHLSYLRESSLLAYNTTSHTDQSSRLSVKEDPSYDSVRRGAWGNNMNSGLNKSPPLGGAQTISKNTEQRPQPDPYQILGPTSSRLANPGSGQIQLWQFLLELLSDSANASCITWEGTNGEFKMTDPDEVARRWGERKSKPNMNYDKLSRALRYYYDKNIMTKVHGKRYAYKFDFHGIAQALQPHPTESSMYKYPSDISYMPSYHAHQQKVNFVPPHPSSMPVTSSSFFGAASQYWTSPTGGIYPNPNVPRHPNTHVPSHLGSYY
# Procedure, shortened: (§1)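 Sequencing on an Illumina NextSeq500 followed washing, crosslinking with 0.1% formaldehyde, proximity ligation (BsaI/T4 ligase, 1 h, 37 °C) and PCR amplification of pools that had been incubated for 30 min at room temperature with 200 nmole of a random double-stranded 16-mer DNA library in Tris/NaCl/DTT/glycerol buffer. Each pool held DNA-barcoded human transcription factors, expressed in yeast as GST fusions and captured on glutathione beads, plus a tag-only sample. Binding signal is a hexamer's read frequency for a factor divided by its frequency in the tag-only sample.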
# ELK1 = biological target: T2, ELK1 (Homo sapiens, UniProt P19419 1-428); settings: protein: recombinant; tags: N-terminal GST; dsDNA, one strand shown
# T2 sequence: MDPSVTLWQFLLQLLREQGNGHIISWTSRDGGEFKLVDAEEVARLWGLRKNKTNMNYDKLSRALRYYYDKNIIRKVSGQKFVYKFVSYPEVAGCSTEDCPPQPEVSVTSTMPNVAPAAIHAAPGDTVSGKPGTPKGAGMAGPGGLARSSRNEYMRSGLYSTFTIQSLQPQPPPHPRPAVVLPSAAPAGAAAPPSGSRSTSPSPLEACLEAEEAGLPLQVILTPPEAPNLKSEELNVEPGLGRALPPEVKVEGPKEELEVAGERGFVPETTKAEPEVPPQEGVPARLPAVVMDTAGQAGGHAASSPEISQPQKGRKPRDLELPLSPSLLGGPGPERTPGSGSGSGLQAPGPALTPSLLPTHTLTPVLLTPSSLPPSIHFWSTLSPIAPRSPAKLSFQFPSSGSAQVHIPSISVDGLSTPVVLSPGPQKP
# Procedure, shortened: as §1
# GABPA = biological target: T3, GABPA (Homo sapiens, UniProt Q06546 1-454); settings: protein: recombinant; tags: N-terminal GST; dsDNA, one strand shown
# T3 sequence: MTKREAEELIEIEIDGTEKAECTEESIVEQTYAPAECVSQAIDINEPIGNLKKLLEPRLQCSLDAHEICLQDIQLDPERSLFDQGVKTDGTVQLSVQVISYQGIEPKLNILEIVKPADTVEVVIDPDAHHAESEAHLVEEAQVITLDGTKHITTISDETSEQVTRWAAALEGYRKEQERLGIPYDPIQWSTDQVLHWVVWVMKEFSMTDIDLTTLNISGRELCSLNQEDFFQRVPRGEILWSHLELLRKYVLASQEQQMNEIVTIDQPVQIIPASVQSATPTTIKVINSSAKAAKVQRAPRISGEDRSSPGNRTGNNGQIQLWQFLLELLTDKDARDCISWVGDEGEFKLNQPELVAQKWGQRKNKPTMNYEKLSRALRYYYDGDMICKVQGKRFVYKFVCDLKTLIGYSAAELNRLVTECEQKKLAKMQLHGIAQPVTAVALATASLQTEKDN
# Procedure, shortened: as §1
# ERG = biological target: T4, ERG (Homo sapiens, UniProt P11308 1-479); settings: protein: recombinant; tags: N-terminal GST; dsDNA, one strand shown
# T4 sequence: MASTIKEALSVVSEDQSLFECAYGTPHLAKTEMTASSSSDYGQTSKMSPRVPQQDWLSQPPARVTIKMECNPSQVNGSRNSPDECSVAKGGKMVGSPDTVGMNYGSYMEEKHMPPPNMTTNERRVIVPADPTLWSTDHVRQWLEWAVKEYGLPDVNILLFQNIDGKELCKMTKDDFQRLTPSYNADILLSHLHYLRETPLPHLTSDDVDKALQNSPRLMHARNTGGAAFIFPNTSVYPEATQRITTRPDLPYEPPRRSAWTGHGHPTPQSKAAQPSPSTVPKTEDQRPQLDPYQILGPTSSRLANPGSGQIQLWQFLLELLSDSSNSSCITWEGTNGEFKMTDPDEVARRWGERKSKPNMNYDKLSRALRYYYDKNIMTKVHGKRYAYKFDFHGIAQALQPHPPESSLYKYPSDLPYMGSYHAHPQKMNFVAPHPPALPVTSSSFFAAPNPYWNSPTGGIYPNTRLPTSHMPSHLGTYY
# Procedure, shortened: as §1
# ELF1 = ELF1 (Homo sapiens, UniProt P32519 1-619); settings: protein: recombinant; tags: N-terminal GST; dsDNA, one strand shown
# Sequence of ELF1 (P32519 whole entry): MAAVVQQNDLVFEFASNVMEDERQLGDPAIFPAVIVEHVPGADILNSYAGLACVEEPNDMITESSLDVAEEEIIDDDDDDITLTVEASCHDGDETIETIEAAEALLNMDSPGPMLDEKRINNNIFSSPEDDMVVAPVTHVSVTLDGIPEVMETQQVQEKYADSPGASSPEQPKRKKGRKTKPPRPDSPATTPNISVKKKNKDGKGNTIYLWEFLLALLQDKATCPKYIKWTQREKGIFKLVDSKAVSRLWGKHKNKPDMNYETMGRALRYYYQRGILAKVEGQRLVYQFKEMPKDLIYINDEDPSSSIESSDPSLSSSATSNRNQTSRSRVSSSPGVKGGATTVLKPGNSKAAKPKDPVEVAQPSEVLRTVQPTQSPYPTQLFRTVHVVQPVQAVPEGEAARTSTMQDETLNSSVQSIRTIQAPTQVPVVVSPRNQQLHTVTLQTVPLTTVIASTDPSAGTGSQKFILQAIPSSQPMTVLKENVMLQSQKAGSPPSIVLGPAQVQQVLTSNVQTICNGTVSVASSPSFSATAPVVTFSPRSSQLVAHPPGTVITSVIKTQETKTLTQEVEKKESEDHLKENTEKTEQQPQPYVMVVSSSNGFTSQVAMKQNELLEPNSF
# Procedure, shortened: as §1
# EHF = biological target: T5, EHF (Homo sapiens, UniProt Q9NZC4 1-300); settings: protein: recombinant; tags: N-terminal GST; dsDNA, one strand shown
# T5 sequence: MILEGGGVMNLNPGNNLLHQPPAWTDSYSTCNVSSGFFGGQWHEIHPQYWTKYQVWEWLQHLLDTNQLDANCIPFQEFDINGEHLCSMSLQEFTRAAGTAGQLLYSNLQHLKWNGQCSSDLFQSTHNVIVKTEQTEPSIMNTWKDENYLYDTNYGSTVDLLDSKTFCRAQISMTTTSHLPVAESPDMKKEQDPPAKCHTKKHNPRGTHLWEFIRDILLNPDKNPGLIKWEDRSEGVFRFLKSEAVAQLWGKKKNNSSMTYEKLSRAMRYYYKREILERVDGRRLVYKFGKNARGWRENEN
# Procedure, shortened: as §1
# SPI1 = SPI1 (Homo sapiens, UniProt P17947 1-270); settings: protein: recombinant; tags: N-terminal GST; dsDNA, one strand shown
# Procedure, shortened: as §1
# SPIB = SPIB (Homo sapiens, UniProt Q01892 1-262); settings: protein: recombinant; tags: N-terminal GST; dsDNA, one strand shown
# Sequence of SPIB (Q01892 whole entry): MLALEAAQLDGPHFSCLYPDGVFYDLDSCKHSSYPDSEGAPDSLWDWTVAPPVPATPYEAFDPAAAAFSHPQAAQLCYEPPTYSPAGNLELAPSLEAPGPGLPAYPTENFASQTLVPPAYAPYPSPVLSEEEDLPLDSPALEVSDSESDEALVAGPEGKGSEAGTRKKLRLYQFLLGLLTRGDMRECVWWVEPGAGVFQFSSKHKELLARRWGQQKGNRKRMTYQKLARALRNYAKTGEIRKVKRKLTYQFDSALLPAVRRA
# Procedure, shortened: as §1
# ELK3 = biological target: T6, ELK3 (Homo sapiens, UniProt P41970 1-407); settings: protein: recombinant; tags: N-terminal GST; dsDNA, one strand shown
# T6 sequence: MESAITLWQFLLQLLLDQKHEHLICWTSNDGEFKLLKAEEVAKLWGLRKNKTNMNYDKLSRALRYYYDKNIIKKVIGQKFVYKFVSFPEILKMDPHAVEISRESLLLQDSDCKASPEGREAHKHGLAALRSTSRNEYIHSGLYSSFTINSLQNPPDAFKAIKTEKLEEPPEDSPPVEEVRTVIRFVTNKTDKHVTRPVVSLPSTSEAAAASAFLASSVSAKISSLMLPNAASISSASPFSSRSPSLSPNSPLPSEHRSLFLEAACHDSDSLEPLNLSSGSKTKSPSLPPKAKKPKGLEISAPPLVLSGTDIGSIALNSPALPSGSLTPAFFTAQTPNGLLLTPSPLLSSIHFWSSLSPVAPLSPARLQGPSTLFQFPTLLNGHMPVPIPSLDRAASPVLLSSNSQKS
# Procedure, shortened: as §1
# FEV = biological target: T7, FEV (Homo sapiens, UniProt Q99581 1-238); settings: protein: recombinant; tags: N-terminal GST; dsDNA, one strand shown
# T7 sequence: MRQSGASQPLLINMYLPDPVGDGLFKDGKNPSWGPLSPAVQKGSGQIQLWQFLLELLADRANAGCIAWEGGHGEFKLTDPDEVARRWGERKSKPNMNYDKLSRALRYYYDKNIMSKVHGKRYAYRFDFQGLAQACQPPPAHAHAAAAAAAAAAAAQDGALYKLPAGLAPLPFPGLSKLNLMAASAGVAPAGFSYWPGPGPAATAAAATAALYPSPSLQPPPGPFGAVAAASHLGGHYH
# Procedure, shortened: as §1
# ETV5 = ETV5 (Homo sapiens, UniProt P41161 1-510); settings: protein: recombinant; tags: N-terminal GST; dsDNA, one strand shown
# Sequence of ETV5 (P41161 whole entry): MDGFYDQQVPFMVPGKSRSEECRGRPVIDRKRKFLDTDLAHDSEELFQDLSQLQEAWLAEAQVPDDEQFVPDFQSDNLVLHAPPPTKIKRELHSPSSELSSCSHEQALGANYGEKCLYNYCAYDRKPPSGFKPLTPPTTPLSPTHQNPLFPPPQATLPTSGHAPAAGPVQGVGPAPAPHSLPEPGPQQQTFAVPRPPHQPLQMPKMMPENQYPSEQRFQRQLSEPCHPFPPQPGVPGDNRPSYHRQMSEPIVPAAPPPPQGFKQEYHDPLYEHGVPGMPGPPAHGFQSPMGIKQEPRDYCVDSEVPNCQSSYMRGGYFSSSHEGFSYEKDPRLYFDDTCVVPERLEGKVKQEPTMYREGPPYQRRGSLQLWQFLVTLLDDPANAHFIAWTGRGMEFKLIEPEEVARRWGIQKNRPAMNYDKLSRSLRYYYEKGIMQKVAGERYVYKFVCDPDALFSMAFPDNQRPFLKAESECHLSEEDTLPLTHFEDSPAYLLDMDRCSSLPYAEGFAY
# Procedure, shortened: as §1
# HSF1 = HSF1 (Homo sapiens, UniProt Q00613 1-529); settings: protein: recombinant; tags: N-terminal GST; chain copies: 3; dsDNA, one strand shown
# Sequence of HSF1 (Q00613 whole entry): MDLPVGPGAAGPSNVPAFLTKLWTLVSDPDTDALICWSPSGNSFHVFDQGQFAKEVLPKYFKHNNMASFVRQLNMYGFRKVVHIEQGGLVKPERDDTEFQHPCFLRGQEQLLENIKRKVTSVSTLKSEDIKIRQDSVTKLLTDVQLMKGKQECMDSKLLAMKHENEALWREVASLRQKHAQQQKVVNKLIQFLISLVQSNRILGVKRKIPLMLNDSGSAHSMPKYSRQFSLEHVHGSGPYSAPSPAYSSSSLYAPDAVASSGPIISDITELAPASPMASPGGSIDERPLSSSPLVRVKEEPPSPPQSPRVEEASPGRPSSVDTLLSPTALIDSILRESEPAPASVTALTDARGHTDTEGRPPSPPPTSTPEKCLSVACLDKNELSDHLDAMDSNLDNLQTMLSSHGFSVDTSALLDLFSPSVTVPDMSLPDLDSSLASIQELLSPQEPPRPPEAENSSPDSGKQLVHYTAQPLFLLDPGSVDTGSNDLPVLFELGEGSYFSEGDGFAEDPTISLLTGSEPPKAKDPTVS
# Procedure, shortened: as §1
# SPIC = biological target: T8, SPIC (Homo sapiens, UniProt Q8N5J4 1-248); settings: protein: recombinant; tags: N-terminal GST; dsDNA, one strand shown
# T8 sequence: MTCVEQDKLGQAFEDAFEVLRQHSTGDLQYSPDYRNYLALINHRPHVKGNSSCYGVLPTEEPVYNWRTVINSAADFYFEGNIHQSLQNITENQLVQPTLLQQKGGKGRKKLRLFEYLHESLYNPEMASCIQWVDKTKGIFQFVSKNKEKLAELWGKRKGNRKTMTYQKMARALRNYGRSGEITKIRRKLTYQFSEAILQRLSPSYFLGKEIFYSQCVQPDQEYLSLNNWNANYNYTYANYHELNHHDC
# Procedure, shortened: as §1
# ELF4 = ELF4 (Homo sapiens, UniProt Q99607 1-663); settings: protein: recombinant; tags: N-terminal GST; dsDNA, one strand shown
# Sequence of ELF4 (Q99607 whole entry): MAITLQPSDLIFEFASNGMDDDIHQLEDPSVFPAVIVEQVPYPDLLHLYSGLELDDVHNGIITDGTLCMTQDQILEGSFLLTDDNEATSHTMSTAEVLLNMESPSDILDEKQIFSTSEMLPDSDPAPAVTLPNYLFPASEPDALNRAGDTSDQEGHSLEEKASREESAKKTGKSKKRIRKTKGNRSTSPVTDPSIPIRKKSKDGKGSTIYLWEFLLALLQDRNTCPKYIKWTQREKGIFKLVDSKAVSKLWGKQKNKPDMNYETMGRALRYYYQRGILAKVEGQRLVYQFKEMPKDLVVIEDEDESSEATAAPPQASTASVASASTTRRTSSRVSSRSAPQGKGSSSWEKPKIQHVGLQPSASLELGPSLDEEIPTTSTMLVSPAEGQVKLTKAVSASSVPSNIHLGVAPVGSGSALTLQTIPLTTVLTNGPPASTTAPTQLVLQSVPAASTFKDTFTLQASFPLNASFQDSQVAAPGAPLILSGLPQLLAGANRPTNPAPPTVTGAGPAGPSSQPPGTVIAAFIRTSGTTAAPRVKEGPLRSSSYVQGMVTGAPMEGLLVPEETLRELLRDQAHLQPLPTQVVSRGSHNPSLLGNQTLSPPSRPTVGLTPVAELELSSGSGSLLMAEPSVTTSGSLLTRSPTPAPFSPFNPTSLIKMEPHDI
# Procedure, shortened: as §1
# ELK4 = biological target: T9, ELK4 (Homo sapiens, UniProt P28324-2 1-405); settings: protein: recombinant; tags: N-terminal GST; dsDNA, one strand shown
# T9 sequence: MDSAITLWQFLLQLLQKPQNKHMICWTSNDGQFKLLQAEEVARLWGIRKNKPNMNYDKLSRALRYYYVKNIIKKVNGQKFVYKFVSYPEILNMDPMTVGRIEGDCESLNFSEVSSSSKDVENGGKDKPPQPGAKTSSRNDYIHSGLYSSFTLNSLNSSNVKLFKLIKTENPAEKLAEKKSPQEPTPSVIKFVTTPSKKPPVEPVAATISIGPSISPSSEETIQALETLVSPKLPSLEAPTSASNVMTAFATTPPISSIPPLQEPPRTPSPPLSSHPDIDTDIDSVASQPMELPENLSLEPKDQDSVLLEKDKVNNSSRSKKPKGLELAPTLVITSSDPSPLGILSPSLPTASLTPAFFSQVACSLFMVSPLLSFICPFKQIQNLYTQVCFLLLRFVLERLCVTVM
# Procedure, shortened: as §1
# ETV2 = biological target: T10, ETV2 (Homo sapiens, UniProt O00321 1-342); settings: protein: recombinant; tags: N-terminal GST; dsDNA, one strand shown
# T10 sequence: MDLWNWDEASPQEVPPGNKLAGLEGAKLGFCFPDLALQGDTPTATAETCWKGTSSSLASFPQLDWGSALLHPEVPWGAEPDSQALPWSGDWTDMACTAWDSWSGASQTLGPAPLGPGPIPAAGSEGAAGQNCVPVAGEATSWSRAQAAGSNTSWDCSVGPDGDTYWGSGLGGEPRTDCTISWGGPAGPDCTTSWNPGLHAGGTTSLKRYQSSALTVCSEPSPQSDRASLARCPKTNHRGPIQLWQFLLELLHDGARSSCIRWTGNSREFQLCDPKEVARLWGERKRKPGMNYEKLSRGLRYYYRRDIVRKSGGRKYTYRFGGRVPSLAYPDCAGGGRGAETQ
# Procedure, shortened: as §1
# ELF3 = biological target: T11, ELF3 (Homo sapiens, UniProt P78545 1-371); settings: protein: recombinant; tags: N-terminal GST; dsDNA, one strand shown
# T11 sequence: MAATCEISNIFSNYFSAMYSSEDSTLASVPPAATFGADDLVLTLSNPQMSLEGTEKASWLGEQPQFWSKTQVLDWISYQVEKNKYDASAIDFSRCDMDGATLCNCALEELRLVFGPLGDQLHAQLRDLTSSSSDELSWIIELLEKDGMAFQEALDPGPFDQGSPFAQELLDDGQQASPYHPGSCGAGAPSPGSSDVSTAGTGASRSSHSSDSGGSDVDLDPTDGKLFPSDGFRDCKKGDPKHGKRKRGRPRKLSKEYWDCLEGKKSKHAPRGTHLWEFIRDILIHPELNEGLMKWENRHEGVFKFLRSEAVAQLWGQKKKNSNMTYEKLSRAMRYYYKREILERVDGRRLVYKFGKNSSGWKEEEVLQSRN
# Procedure, shortened: as §1
# CRX = CRX (Homo sapiens, UniProt O43186 1-299); settings: protein: recombinant; tags: N-terminal GST; dsDNA, one strand shown
# Sequence of CRX (O43186 whole entry): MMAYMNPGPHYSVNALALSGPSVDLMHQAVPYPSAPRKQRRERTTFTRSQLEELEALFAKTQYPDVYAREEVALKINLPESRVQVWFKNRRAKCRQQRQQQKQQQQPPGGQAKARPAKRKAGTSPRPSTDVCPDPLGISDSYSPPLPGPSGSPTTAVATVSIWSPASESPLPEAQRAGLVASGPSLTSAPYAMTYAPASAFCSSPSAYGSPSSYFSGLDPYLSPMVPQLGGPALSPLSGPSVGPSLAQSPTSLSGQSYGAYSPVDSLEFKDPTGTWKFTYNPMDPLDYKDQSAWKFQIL
# Procedure, shortened: as §1
# ETV1 = ETV1 (Homo sapiens, UniProt P50549 1-477); settings: protein: recombinant; tags: N-terminal GST; dsDNA, one strand shown
# Sequence of ETV1 (P50549 whole entry): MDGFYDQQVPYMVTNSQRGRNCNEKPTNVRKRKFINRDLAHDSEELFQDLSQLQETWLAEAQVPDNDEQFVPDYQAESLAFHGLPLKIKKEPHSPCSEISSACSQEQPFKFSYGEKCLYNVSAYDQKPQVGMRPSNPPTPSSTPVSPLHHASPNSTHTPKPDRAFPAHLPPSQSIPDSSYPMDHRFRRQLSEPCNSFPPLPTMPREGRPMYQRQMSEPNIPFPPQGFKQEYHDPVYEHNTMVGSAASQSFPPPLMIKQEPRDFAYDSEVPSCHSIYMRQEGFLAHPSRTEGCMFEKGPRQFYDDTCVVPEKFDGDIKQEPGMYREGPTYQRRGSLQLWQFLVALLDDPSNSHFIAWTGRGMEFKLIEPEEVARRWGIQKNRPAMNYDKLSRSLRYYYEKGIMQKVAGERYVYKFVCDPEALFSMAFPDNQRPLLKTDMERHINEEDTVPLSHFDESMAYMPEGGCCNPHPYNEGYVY
# Procedure, shortened: as §1
sequence,measurement,setting,value
TTTGCG,binding signal,FLI1,"1.27 fold enrichment (6-mer frequency, TF over GST control)"
same,binding signal,ELK1,"1.29 fold enrichment (6-mer frequency, TF over GST control)"
same,binding signal,GABPA,"1.26 fold enrichment (6-mer frequency, TF over GST control)"
same,binding signal,ERG,"1.14 fold enrichment (6-mer frequency, TF over GST control)"
same,binding signal,ELF1,"1.27 fold enrichment (6-mer frequency, TF over GST control)"
same,binding signal,EHF,"1.19 fold enrichment (6-mer frequency, TF over GST control)"
same,binding signal,SPI1,"1.32 fold enrichment (6-mer frequency, TF over GST control)"
same,binding signal,SPIB,"1.19 fold enrichment (6-mer frequency, TF over GST control)"
same,binding signal,ELK3,"1.11 fold enrichment (6-mer frequency, TF over GST control)"
same,binding signal,FEV,"1.13 fold enrichment (6-mer frequency, TF over GST control)"
same,binding signal,ETV5,"1.29 fold enrichment (6-mer frequency, TF over GST control)"
same,binding signal,HSF1,"1.3 fold enrichment (6-mer frequency, TF over GST control)"
same,binding signal,SPIC,"1.37 fold enrichment (6-mer frequency, TF over GST control)"
same,binding signal,ELF4,"1.21 fold enrichment (6-mer frequency, TF over GST control)"
same,binding signal,ELK4,"1.03 fold enrichment (6-mer frequency, TF over GST control)"
same,binding signal,ETV2,"1.13 fold enrichment (6-mer frequency, TF over GST control)"
same,binding signal,ELF3,"1.3 fold enrichment (6-mer frequency, TF over GST control)"
same,binding signal,CRX,"1.31 fold enrichment (6-mer frequency, TF over GST control)"
same,binding signal,ETV1,"1.34 fold enrichment (6-mer frequency, TF over GST control)"

# Source: paper PMC7862700, “An all-to-all approach to the identification of sequence-specific readers for epigenetic DNA modifications on cytosine”
